For 73 molecules, Percent Effect results are on record in ChEMBL document CHEMBL3988442, “University of Dundee, Small-Polar-MMV Screening Library” (2021).

Test [1] deals with T1, Aspartate--tRNA(Asp/Asn) ligase (Mycobacterium tuberculosis (strain ATCC 25618 / H37Rv)) (UniProt P9WFW3).
T1 sequence (whole entry): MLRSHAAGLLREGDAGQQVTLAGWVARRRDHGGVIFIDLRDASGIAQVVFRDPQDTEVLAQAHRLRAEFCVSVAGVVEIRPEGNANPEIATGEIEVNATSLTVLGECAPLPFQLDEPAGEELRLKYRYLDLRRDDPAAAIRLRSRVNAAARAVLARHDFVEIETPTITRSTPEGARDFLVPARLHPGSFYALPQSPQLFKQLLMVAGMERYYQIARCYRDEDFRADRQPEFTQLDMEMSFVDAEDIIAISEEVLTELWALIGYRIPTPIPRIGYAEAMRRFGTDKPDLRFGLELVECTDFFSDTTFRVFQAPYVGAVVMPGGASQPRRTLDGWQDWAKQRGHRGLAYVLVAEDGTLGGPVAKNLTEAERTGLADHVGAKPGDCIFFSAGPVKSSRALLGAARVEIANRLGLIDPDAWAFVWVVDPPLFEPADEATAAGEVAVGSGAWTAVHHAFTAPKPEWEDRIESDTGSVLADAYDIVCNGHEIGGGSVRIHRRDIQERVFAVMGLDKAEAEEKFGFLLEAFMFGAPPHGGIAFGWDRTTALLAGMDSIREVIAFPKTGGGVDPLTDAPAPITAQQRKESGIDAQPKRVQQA
Briefly: Assay for Asp RNA synthetase-1 from Mycobacterium tuberculosis. As to conditions: 30 µM. More on the design: scale not given: direction of the effect not stated beside the values. In kind it is functional.

The target of test [2] is Shiga toxin 2 (Escherichia coli O157:H7) (UniProt P09385+P09386). Briefly: E. coli 0.157:H7 Shiga Toxin SOP - stx2 screening assay. In kind it is functional. The settings on record: 30 µM. Details: scale not given: direction of the effect not stated beside the values.

On to `CCc1nc(CN2CCCC(N(C)Cc3cnn(C)c3)C2)no1` (stereo unspecified), for which the Percent Effect in test [1] was 0.747%; in test [2], -30.2%.
In the case of `CC(=O)N1CCC(Oc2ccc(C#N)cn2)CC1`, the Percent Effect in test [1] was -4.74%; in test [2], -70.8%.
The like results for `CN(C)CCO[C@@H]1CC[C@H]2[C@H]1OCCN2C(=O)CCc1ccccc1` were, in that order, -1.17% and -27.7%.
The like results for `CN(C)C(=O)C1CN(Cc2ccccc2)CCN(S(C)(=O)=O)C1` (stereo unspecified) were, in that order, -2.4% and -6.7%.
For `COc1cccc(N2CCN(CC(O)c3cc(C)ccc3C)CC2)c1` (stereo unspecified), in that order: 9.16% and -19.7%.
For the molecule `CC(C)CCOCCNC(=O)Nc1cc(C(F)(F)F)c[nH]c1=O`, the Percent Effect in test [1] was determined as 1.4%; in test [2], 5.72%.
As for `O=C(CCN1CCC(C(=O)c2cc(F)ccc2F)CC1)NC1CC1`, the values for the Percent Effect in test [1] and in test [2] were 1.41% and -24.2%, respectively.
For the molecule `Cc1ncsc1C(=O)NCCSCc1cccs1`, the Percent Effect in test [1] is 2.21%; in test [2], -24.7%.
For the molecule `CCN1C[C@@H]2[C@@H](OC)CCN(S(=O)(=O)c3ccccc3)[C@@H]2C1`, the Percent Effect in test [1] is -4.66%; in test [2], -20.4%.
The like results for `Cc1ccc(CN2CCOC3(CCCN(C(=O)c4ccco4)C3)C2)s1` (stereo unspecified) were, in that order, 4.58% and -29.2%.
Consider `CNC(=O)Cc1ccc(NC(=O)NC(C)C(C)C)cc1` (stereo unspecified), for which the Percent Effect is -6.08% in test [1] and -0.988% in test [2].
As to `CCc1nc(CN2CCCN(C(=O)C(C)n3cncn3)CC2)cs1` (stereo unspecified), the Percent Effect in test [1] was -3.06%; in test [2], 9.04%.
As for `Cc1cc(C)n(-c2ccc(CNCc3ccc(OC(C)C)cc3)cn2)n1`, the values for the Percent Effect in test [1] and in test [2] were -4.39% and 29.5%, respectively.
For `c1ccc(-c2nc(CN3CCCC(Cn4cncn4)C3)co2)cc1` (stereo unspecified), in that order: 0.247% and -67.5%.
The like results for `COc1cccc([C@@H]2CN(C(=O)c3ccc(C)cc3O)C[C@H]2C(=O)O)c1` were, in that order, 1.74% and -5.94%.
The like results for `c1ccc(OCc2ccncc2)c(CNC2CCc3ncnn3C2)c1` (stereo unspecified) were, in that order, -3.54% and -62.8%.
As to `Cc1cccc(COC[C@@H]2CC[C@H]3[C@H](CCN3Cc3ccco3)O2)n1`, the Percent Effect in test [1] is -0.843%; in test [2], -16.8%.
Regarding `N#Cc1cc(NC(=O)c2ccsc2)ccc1N1CCC(O)CC1`, the Percent Effect in test [1] was 3.33%; in test [2], -57.5%.
As for `O=C(c1ccn(-c2ccccc2Cl)n1)N1CCSCC1`, the Percent Effect in test [1] amounted to 1.45%; in test [2], 8.96%.
For `Cn1ccc2ccnc(CC3CN(C(=O)C4CCC(F)(F)CC4)C3)c21`, in that order: 0.551% and -23.1%.
Turning to `Cc1nc2cc(C3CCN(Cc4cccc(F)c4F)C3)nn2c(O)c1C` (stereo unspecified), the Percent Effect is 2.37% in test [1] and -139% in test [2].
As to `COc1ccc(OCC(=O)NC(C)c2ccc(F)cc2)c(C(=O)O)c1` (stereo unspecified), the Percent Effect in test [1] was determined as 0.691%; in test [2] it was 12%.
With `COc1ccc(F)cc1S(=O)(=O)NCC(c1cccn1C)N(C)C` (stereo unspecified), the Percent Effect was -5.43% in test [1] and 9.89% in test [2].
For the molecule `CCS(=O)(=O)N1CCO[C@H]2[C@H](OCC3CCCC3)CC[C@@H]21`, the figures for the Percent Effect in test [1] and in test [2] were -2.82% and -8.34%, respectively.
Take `Cc1nc(COC[C@@H]2CC[C@H]3[C@H](CCN3c3ncccn3)O2)cs1`: the Percent Effect in test [1] is 1.87%; in test [2] it was -14.4%.
For `COc1cc2ncn(CC(=O)NCCCN(C)C)c(=O)c2cc1OC`, in that order: -2.9% and -29.9%.
In the case of `CC(C(=O)Nc1ccc(N2CCCC2)nc1)n1cncn1` (stereo unspecified), the Percent Effect in test [1] was found to be 0.459%; in test [2], 11.3%.
The like results for `CCc1c(C)nc2n(c1=O)CC(C(=O)Nc1nc3c(s1)CCCC3)CS2` (stereo unspecified) were, in that order, 2.32% and -5.2%.
Turning to `CCN(CC)C(=O)c1ccc(-c2ccsc2)nc1C`, the Percent Effect was -1.17% in test [1] and -6.7% in test [2].
For `OCC1CCCN1c1cc(N2CCC(OC3CCCC3)CC2)ncn1` (stereo unspecified), the Percent Effect is -1.79% in test [1] and 7.55% in test [2].
The like results for `CC(O)CN1CCC(CNCc2cccc(OC(C)C)c2)CC1` (stereo unspecified) were, in that order, 3.21% and -10.6%.
For `CN(C)c1ccc(C(=O)N2CCN(Cc3cscn3)CC2)cc1F`, in that order: 5.95% and -20.8%.
As for `O=C(CCc1ccccc1)C1CCCN(C(=O)c2ncc(F)cc2F)C1` (stereo unspecified), the Percent Effect in test [1] is 7.65%; in test [2] it was 2.26%.
Regarding `CCN(Cc1ccc2c(c1)OCCO2)C(=O)NCc1cc[nH]n1`, the Percent Effect came out at 3.66% in test [1] and 27.9% in test [2].
For `c1cnc(-c2nc(CNCCn3cccn3)cs2)nc1`, in that order: -1.5% and 5.58%.
The like results for `Cn1nc(CNC(=O)NCc2ccc(Cl)cc2)c2c1CCOC2` were, in that order, 1.91% and -9.65%.
The like results for `Cc1ccc2c(n1)N(CCn1cccn1)CCN(C(=O)NC1CC1)C2` were, in that order, 0.917% and 6.77%.
Turning to `COCCN1CCCC1c1nccnc1Nc1nc(C)cs1` (stereo unspecified), the values for the Percent Effect in test [1] and in test [2] were -3.52% and 0.955%, respectively.
For `COCCN(C)C(=O)Cn1cccc(OC)c1=O`, in that order: 49.9% and -42.8%.
Take `Cc1cc(CN2CCCC2Cn2cncn2)no1` (stereo unspecified): the Percent Effect in test [1] was -4.72%; in test [2], -0.0947%.
Take `CC(C)Oc1ncccc1CNC(=O)c1ccco1`: the Percent Effect is -4.72% in test [1] and -7.65% in test [2].
For `COc1ccc(Br)c(C(=O)NCC2CCN(S(=O)(=O)C3CC3)CC2)c1`, in that order: -8.22% and -0.843%.
For the molecule `c1ccc(-c2ccc(C3CNCCO3)nc2)cc1` (stereo unspecified), the Percent Effect is 7.81% in test [1] and -59.5% in test [2].
The like results for `CN(C)CCNC(=O)c1cnc2c(c1)nc(-c1ccccc1Cl)n2C` were, in that order, 3.74% and 5.62%.
With `CN(Cc1cnn(C)c1)C(=O)NC1CCN(c2ncccn2)CC1`, the Percent Effect is -1.27% in test [1] and 10.9% in test [2].
The like results for `Cc1ccc(N2CCCC(NCc3ccc(C)o3)C2)nn1` (stereo unspecified) were, in that order, -0.626% and -32.5%.
For the molecule `CCn1cc(NC(=O)NCC(C)O)cn1` (stereo unspecified), the Percent Effect in test [1] is -3.08%; in test [2], 3.43%.
As to `CC(Nc1cccc(CN2CCOC2=O)c1)C(=O)NC(N)=O` (stereo unspecified), the Percent Effect was -3.68% in test [1] and -7.19% in test [2].
For `O=C(c1ccc2[nH]ccc2c1)N1CCn2cnc(COCC3CC3)c2C1`, in that order: 7.07% and -13.5%.
For `Cc1nn(C)c(N(C)C)c1CNC(C)COc1cccc(F)c1` (stereo unspecified), in that order: -0.463% and -10.4%.
The like results for `CN(C)c1ncc(CN2CCOC(C(=O)Nc3ccccc3)C2)cn1` (stereo unspecified) were, in that order, 6.13% and -0.28%.
Turning to `CCN1CCC2(CC1)CC(NC(=O)NC)c1cc(C)ccc12` (stereo unspecified), the Percent Effect is -5.21% in test [1] and -9.91% in test [2].
As to `COC[C@@]12CCO[C@@H]1CCN(C(=O)COc1ccccc1OC)C2`, the Percent Effect in test [1] is 4.72%; in test [2] it was 19.5%.
For `CCc1nc2n(n1)CC(NCC(=O)Nc1ccc(Cl)cn1)CC2` (stereo unspecified), in that order: 0.314% and 2.33%.
With `Cc1cc(CN(Cc2cccs2)CC2CCCO2)no1` (stereo unspecified), the results for the Percent Effect in test [1] and in test [2] were 1.32% and 12.5%, respectively.
For `CCc1nc2n(n1)CC(NCc1noc(-c3ccccc3)n1)CC2` (stereo unspecified), in that order: -2.95% and -17.9%.
Take `COc1ccc(CNC(=O)c2nn(C)c3c2CS(=O)(=O)CC3)cc1OC`: the Percent Effect in test [1] was -8.6%; in test [2], -18.6%.
In the case of `CCN1CCCN(C(=O)c2cnc(OC(C)C)c(Cl)c2)CC1`, the Percent Effect in test [1] was -0.365%; in test [2], -50.8%.
For `Cc1cc(C)n(C2CN(CC(=O)NCC(C)(C)N3CCOCC3)C2)n1`, in that order: -2.72% and -13.3%.
For `CCN1CCC(CNC(=O)C2(c3cccc(C)c3)CC2)C1` (stereo unspecified), in that order: 2.87% and 1.34%.
Regarding `CC(C)c1nn(C)c(N(C)C)c1CNCCC(=O)N(C)C`, the results for the Percent Effect in test [1] and in test [2] were -4.3% and 10.1%, respectively.
Take `Cc1cnn(CC2CCCN2C(=O)CCc2ccsc2)c1` (stereo unspecified): the Percent Effect in test [1] is -3.37%; in test [2], 14.6%.
On to `Cc1noc2nc(C3CCN(Cc4cccnc4)CC3)cc(C(F)F)c12`, for which the values for the Percent Effect in test [1] and in test [2] were 1.32% and -52.2%, respectively.
For `O=C(c1cnccn1)N1CCN2C[C@H](OCc3ccccn3)C[C@H]2C1`, in that order: 4.4% and -7.9%.
For `Cc1nn(C)c2c(=O)n(CC(=O)Nc3cc(Cl)cc(Cl)c3)nnc12`, in that order: -7.23% and -36.8%.
The like results for `CC(C)(O)CN1CCN(C(=O)c2sccc2C2CC2)CC1` were, in that order, 0.16% and 10.1%.
With `COc1ccc(S(=O)(=O)N2CCCC3(CCCN3S(C)(=O)=O)C2)cc1` (stereo unspecified), the figures for the Percent Effect in test [1] and in test [2] were -2.13% and 0.605%, respectively.
As to `O=c1cc2c(nn1CN1CCOCC1)CCC2`, the values for the Percent Effect in test [1] and in test [2] were 2.64% and -10.5%, respectively.
As for `CC(C)NC(=O)CS(=O)(=O)Cc1cc(Cl)c2c(c1)OCCO2`, the Percent Effect in test [1] was -0.2%; in test [2] it was -1.92%.
Turning to `CSCC(C)(O)CNC(=O)c1cc(Br)ccc1Cl` (stereo unspecified), the Percent Effect was -0.23% in test [1] and -13.2% in test [2].
Take `CC(=O)N1CCC[C@H]1C(=O)NCCOc1cccc(Cl)c1`: the Percent Effect in test [1] is 1.97%; in test [2], -31.3%.
As to `COc1ccccc1CNC(=O)N1CCCC(NS(C)(=O)=O)C1` (stereo unspecified), the Percent Effect in test [1] was 1.76%; in test [2], 23.8%.
On to `CCC(=O)Nc1nnc(CCCOc2ccccc2)s1`, for which the Percent Effect in test [1] is -2.47%; in test [2], -12%.
